The source of these data is PubChem BioAssay (EPA / NIEHS).

SMILES strings stand for the structures. Inconclusive results are not listed. Activity calls are given as the source filed them. How the source made its calls, unless noted: active means hit-call score of the fitted dose curve at least 0.9, where 1 is the maximum; inactive means score below 0.9.

Test [1] in a line: ATG_TCF_b_cat_CIS: Attagene CIS-FACTORIAL HepG2 Assay for human T-Cell-Factor with beta-catenin (TCF/b-cat) (AID 2282965). Particulars: HepG2 TCF/beta-catenin cis-reporter transcription, actives raise or lower the signal. The procedure, abridged:
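Measured: reporter mRNA in HepG2 transiently transfected with cis-promoter reporter units, 24 h after chemical addition. Fitting was bidirectional, DMSO as negative control.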

Test [2] is described as follows: ATG_TAL_CIS: Attagene CIS-FACTORIAL HepG2 Assay for human TAL Basal Promoter (AID 2282966).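 Further: background control endpoint measuring basal TAL promoter reporter mRNA not a specific factor.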 Particulars: HepG2 Attagene cis-factorial TAL promoter reporter; actives raise or lower the signal. In a few lines: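 Fluorescence of labelled reporter cDNA fragments, resolved by capillary electrophoresis, gave the readout. Human HepG2 liver cells carried transiently transfected cis-element reporter units and were treated for 24 hours; activity was fitted bidirectionally against DMSO.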

The target in test [3] is Estrogen receptor (Homo sapiens) (UniProt P03372). In words: ATG_ERa_TRANS: Attagene TRANS-FACTORIAL HepG2 Assay for human Estrogen Receptor alpha (ERa) (AID 2282970; active means hit-call score of the fitted dose curve at least 0.9, where 1 is the maximum). Particulars: HepG2 Attagene TRANS ERa GAL4 reporter, mRNA. The procedure, abridged: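 Human liver HepG2, transient transfection of multiple GAL4-UAS reporter units; TRANS format (exogenous NR-Gal4 chimera). 24 h dosing. Readout: reporter mRNA, RT-PCR, 6-FAM primer extension, HpaI digest, capillary electrophoresis. Positive direction vs DMSO.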

For test [4], the target named is X-box-binding protein 1 (Homo sapiens) (UniProt P17861). As to the kind of experiment: ATG_Xbp1_CIS: Attagene CIS-FACTORIAL HepG2 Assay for human X-box Binding Protein 1 (XBP1) (AID 2282972). Particulars: HepG2 XBP1 cis-element reporter, Attagene multiplex; actives raise or lower the signal. In a few lines:
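HepG2 cells transiently transfected with cis-regulated multiple reporter transcription units; endogenous transcription factor activity measured 24 hours after chemical dosing. Reporter mRNA quantified by RT-PCR, 6-FAM primer extension, HpaI digestion and capillary electrophoresis; bidirectional fitting versus DMSO.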

A short description of test [5]: ATG_M_19_TRANS: Attagene TRANS-FACTORIAL HepG2 Assay for M19 Transcription Factor (Internal Marker) (AID 2282974; active means hit-call score of the fitted dose curve at least 0.9, where 1 is the maximum). Particulars: HepG2 Attagene TRANS-FACTORIAL M19 internal marker reporter. The procedure, abridged: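 Background-control readout: after 24 h chemical exposure of transfected HepG2 carrying GAL4-driven reporter units, RNA was reverse-transcribed, amplified, fluorescently labeled and sized by capillary electrophoresis; gain-of-signal fit against DMSO.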

A short description of test [6]: ATG_GAL4_TRANS: Attagene TRANS-FACTORIAL HepG2 Assay for GAL4 (Internal Marker) (AID 2282976; active means hit-call score of the fitted dose curve at least 0.9, where 1 is the maximum). Particulars: HepG2 Attagene TRANS GAL4 internal marker reporter. In a few lines:
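First, HepG2 cells were transfected with reporter units under GAL4-UAS control. Next, they were treated with chemical for 24 h. Finally, RNA was reverse-transcribed, PCR-amplified, FAM-labelled and resolved by capillary electrophoresis, with induction scored against DMSO.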

Test [7] in a line: ATG_VDRE_CIS: Attagene CIS-FACTORIAL HepG2 Assay for human Vitamin D Receptor Element (VDRE) (AID 2282968). Particulars: HepG2 VDRE cis-reporter transcription, actives raise or lower the signal. In a few lines: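 Reporter mRNA induction, quantified by capillary electrophoresis of fluorescently labelled RT-PCR products, was read 24 h after dosing HepG2 cells carrying transiently transfected cis-regulated reporter units; gain or loss relative to DMSO.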

Test [8] concerns the target Nuclear receptor subfamily 1 group I member 3 (Homo sapiens) (UniProt Q14994). As to the kind of experiment: ATG_CAR_TRANS: Attagene TRANS-FACTORIAL HepG2 Assay for human Constitutive Androstane Receptor (CAR) (AID 2282969; active means hit-call score of the fitted dose curve at least 0.9, where 1 is the maximum;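 further: activators raise reporter mRNA above DMSO so AC50 marks induction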). Particulars: HepG2 Attagene TRANS-FACTORIAL CAR reporter. The procedure, abridged:
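Readout is reporter mRNA induction, quantified by fluorescent primer extension and capillary electrophoresis after RT-PCR. Cells were HepG2 transiently carrying chimeric NR-Gal4 constructs with GAL4-UAS reporters, treated for 24 h; activity scored upward from DMSO.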

Test [9] concerns the target Steroid hormone receptor ERR1 (Homo sapiens) (UniProt P11474). In words: ATG_ERRa_TRANS: Attagene TRANS-FACTORIAL HepG2 Assay for human Estrogen-Related Receptor alpha (ERRa) (AID 2282971; active means hit-call score of the fitted dose curve at least 0.9, where 1 is the maximum). Particulars: HepG2 Attagene TRANS reporter, ERRa transactivation. In a few lines: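 Reporter transcript induction was quantified by RT-PCR and capillary electrophoresis of FAM-labelled, HpaI-cut products after 24 h treatment of HepG2 cells carrying transiently transfected GAL4-UAS reporter units and an exogenous ERRa-Gal4 fusion; activity scored as increase over DMSO.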

Chain of Estrogen receptor (Homo sapiens) (P03372 whole entry, looked up, the tested form may be a part): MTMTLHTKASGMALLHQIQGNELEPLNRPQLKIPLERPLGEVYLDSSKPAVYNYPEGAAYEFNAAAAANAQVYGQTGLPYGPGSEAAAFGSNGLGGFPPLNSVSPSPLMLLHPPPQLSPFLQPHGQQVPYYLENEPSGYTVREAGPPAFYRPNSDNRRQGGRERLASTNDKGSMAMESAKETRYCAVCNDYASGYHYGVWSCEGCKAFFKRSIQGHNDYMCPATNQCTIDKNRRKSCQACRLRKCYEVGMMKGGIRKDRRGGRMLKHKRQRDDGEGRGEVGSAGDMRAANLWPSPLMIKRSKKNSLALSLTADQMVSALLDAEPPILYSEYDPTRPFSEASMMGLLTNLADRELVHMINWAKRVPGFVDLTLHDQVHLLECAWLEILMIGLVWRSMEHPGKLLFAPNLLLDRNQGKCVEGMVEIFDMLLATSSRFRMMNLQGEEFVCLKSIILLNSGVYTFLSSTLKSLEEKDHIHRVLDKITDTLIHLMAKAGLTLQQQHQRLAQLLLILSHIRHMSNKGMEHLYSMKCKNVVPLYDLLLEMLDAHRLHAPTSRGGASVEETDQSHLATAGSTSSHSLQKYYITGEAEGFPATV
Chain of X-box-binding protein 1 (Homo sapiens) (P17861 whole entry, looked up): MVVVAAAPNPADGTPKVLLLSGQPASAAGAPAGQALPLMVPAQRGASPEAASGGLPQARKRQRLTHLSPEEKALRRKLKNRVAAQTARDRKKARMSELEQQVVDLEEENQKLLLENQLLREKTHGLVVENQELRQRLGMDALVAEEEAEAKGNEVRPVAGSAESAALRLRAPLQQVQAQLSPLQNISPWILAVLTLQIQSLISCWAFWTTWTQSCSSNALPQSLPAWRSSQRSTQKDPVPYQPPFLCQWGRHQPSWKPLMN
Chain of Steroid hormone receptor ERR1 (Homo sapiens) (P11474 whole entry, looked up, the tested form may be a part): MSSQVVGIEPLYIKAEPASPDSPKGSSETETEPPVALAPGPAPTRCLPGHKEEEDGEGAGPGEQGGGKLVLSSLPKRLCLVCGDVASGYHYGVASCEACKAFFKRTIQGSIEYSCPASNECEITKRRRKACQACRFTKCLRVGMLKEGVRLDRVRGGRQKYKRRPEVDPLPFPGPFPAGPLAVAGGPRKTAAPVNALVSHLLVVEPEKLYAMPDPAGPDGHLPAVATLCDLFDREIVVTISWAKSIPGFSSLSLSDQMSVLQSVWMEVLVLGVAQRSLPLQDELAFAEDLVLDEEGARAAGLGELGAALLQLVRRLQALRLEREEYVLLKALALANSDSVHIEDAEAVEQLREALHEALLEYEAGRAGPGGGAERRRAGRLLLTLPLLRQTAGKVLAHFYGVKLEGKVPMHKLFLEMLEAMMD
Chain of Nuclear receptor subfamily 1 group I member 3 (Homo sapiens) (Q14994 whole entry, looked up, the tested form may be a part): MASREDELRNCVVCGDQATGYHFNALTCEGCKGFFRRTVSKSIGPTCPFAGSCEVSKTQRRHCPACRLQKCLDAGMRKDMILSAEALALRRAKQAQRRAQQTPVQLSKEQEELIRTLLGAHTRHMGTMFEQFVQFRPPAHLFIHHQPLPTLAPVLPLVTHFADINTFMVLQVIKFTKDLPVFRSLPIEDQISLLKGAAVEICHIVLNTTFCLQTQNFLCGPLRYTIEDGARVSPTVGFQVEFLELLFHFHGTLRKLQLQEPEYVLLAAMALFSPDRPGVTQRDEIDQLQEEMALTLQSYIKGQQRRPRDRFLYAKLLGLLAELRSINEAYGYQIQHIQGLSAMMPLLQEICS

Regarding `CCCCOC(=O)[C@H](C)O`, the compound was classed as inactive in test [1], in [2], in test [3], in test [4], in [5] and in test [6].

In the case of `O=C(O)CCC(F)(F)C(F)(F)C(F)(F)F`, the result in [1], in [2], in [7], in [8] and in [9] was inactive.

Regarding `CCCCOC(=O)C(C)O` (stereo not drawn), the call in test [1], in test [2], in test [7], in [8] and in test [4] was inactive.

Consider `Cc1cc(O)c(C(C)(C)C)cc1C(C)(C)C`, for which the compound was classed as inactive in [1], in [2], in test [7], in test [8], in [3] and in [4].

With `CCN(CC)c1ccc(C=O)cc1`, the compound was classed as inactive in test [1], in [2], in test [8], in [3] and in [4].

In the case of `OCC(F)(F)C(F)(F)C(F)(F)C(F)(F)C(F)(F)C(F)(F)C(F)(F)C(F)(F)CO`, the compound was called inactive in test [1], in [2], in test [9], in test [4] and in test [6]. Also, in [3], the AC50 was 0.178 µM (active).

Regarding `CC(C)(C)c1cc(Cc2cc(C(C)(C)C)c(O)c(C(C)(C)C)c2)cc(C(C)(C)C)c1O`, the compound was classed as inactive in test [1], in test [2], in [3] and in test [4]. Further, the AC50 in test [7] is 2.31 µM (active).

For the compound `CC(=O)C=O`, the outcome in [1], in test [2], in test [7], in test [4] and in test [5] was inactive.

`CCCCC(CC)COC(=O)c1ccc(N(C)C)cc1` (stereo not drawn): the compound was called inactive in test [1], in [2], in [8] and in test [4]. The AC50 in test [3] was 5.75 µM (active).

On to `CO[Si](CCCOCC1CO1)(OC)OC` (stereo not drawn), for which the compound was called inactive in test [1], in test [2], in [7] and in test [4].

For `O=C(c1ccccc1)c1ccc(Cl)cc1`, the compound was classed as inactive in test [1], in test [2], in test [8] and in test [4]. Also, the AC50 in test [7] is 47.6 µM (active); in test [3], 12.1 µM (active).

As to `O=C(c1ccccc1)c1ccc(O)cc1O`, the compound was classed as inactive in test [1], in [2], in [8] and in test [5]. For the same compound, the AC50 in [3] was 1.33 µM (active).

Regarding `CCN(CC)c1ccc(C=O)c(O)c1`, the outcome in [1], in [2], in test [3] and in test [6] was inactive.

Turning to `CCc1cc(Cc2cc(CC)c(N)c(CC)c2)cc(CC)c1N`, the AC50 in test [1] was 33.4 µM (active); in test [2], 53.4 µM (active); in test [4], 38.3 µM (active). The compound was called inactive in [8] and in test [3].

On to `CC(C)=CCCC(C)O` (stereo not drawn), for which the compound was classed as inactive in [1], in [2], in test [8] and in [6].

For `NC(=O)C(F)(F)C(F)(F)C(F)(F)C(F)(F)C(N)=O`, the result in [1], in test [2], in test [7], in [3], in test [9] and in test [4] was inactive. Further, the call in [5] and in test [6] was inactive.

Turning to `O=C1C=CC(=O)N1c1ccccc1`, the call in test [1], in test [2], in test [7], in [3], in [9] and in test [4] was inactive. The outcome in test [6] was inactive.

Take `O=c1cccc[nH]1`: the call in test [1], in test [2], in [7], in test [9], in [4] and in test [5] was inactive.

`CC1=CCC2C(=O)OC(=O)C2C1` (stereo not drawn): the compound was called inactive in test [1], in test [2], in test [7], in test [8] and in test [4].

Regarding `O=C(Cl)c1ccc(Cl)cc1Cl`, the outcome in test [1], in test [2], in test [7] and in test [4] was inactive.

With `Nc1c(Br)cc([N+](=O)[O-])cc1Br`, the outcome in test [1], in [2], in test [3], in test [9] and in [4] was inactive.

Consider `CC1=CCC(=O)O1`, for which the call in [1], in test [2], in test [8], in test [9] and in test [4] was inactive.

Take `NC(=O)C(F)(F)C(F)(F)C(F)(F)C(F)F`: the compound was classed as inactive in test [1], in [2], in test [7], in [3] and in test [4].

Turning to `COC(F)(C(F)F)C(F)(F)F` (stereo not drawn), the result in test [1], in test [2], in test [7], in test [3], in [9] and in [6] was inactive.

With `CCCCCCCC/C=C\CCCCCCCC(=O)OCC(O)CO` (stereo not drawn), the outcome in [1], in test [2], in [7], in [9], in test [4] and in [6] was inactive.

Turning to `O=C1OC(=O)c2ccc3c4c(ccc1c24)C(=O)OC3=O`, the compound was classed as inactive in [1], in test [2], in test [3], in [4] and in test [6].

For `O=C1c2ccccc2C(=O)c2c(Cl)cccc21`, the compound was classed as inactive in test [1], in test [2], in [7], in [9], in test [4] and in test [5]. Further, the compound was classed as inactive in test [6]. Also, the AC50 in [3] was 2.88 µM (active).

In the case of `OCC(F)(F)C(F)(F)C(F)(F)CO`, the compound was called inactive in test [1], in test [2], in test [7], in test [3] and in [9].

As for `FC(F)(F)C(F)(F)C(F)(F)C(F)(F)C(F)(F)C(F)(F)CC[Si](Cl)(Cl)Cl`, the compound was called inactive in test [1], in test [2], in test [7], in [3], in [9] and in test [4]. In addition, the outcome in [6] was inactive.

A word on the AC50: it is the concentration at which the activity in the assay is half-maximal.
